High-throughput results from PubChem BioAssay.
A selection: hits, their analogues and other compounds. The true share with any hit is near 10%.
G9a block = blocks human histone lysine methyltransferase G9a; G9a H3K9 monomethylation, AlphaScreen, 2 h; 350,000 compounds, 8.8% hits; Potency, µM (highest dose often 102 µM), most hits filed as inhibitors; further: nearly all actives have a fitted effect of over 75% in size
Target sequence (Q96KQ7 913-1193 limits assumed): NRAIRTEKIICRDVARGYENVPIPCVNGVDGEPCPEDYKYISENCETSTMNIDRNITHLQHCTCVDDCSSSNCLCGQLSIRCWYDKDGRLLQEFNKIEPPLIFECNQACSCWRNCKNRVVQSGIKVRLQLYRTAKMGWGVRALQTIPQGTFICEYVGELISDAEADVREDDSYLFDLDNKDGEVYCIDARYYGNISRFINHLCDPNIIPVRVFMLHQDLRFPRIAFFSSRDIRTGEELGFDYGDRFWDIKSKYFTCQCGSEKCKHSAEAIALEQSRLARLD
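Quantitative HTS format: methyltransferase activity on a biotin-tagged H3K9 peptide is measured by AlphaScreen, using a rabbit anti-monomethyl-H3K9 antibody with streptavidin donor and anti-IgG acceptor beads. Final levels are 20 nM enzyme, 500 nM peptide, 20 uM SAM; 2 h RT.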
JMJD2A Tudor inh = inhibitors of human JMJD2A Tudor domain; 390,000 compounds, 4.4% hits; AlphaScreen JMJD2A-Tudor / H3K4me3 peptide binding; Potency, µM (top dose mostly 114 µM), hits mostly inhibitors; further: nearly all actives have a fitted effect of over 50% in size
BAZ2B block = BAZ2B (human) inhibition | Q9UIF8 | AlphaScreen BAZ2B-H3K14Ac peptide displacement | Potency, µM (series often up to 114 µM), most hits filed as inhibitors | 360,000 compounds, 4.4% hits; further: nearly all actives have a fitted effect of over 60% in size
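AlphaScreen luminescence quantifies BAZ2B engagement of H3K14Ac peptide; the protein and biotinylated peptide are both at 50 nM final, buffer PBS pH 7.4 with 0.01% Tween-20, all steps at room temperature.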
GLS inhibitor = inhibitors of human glutaminase (GLS). 410,000 compounds, 0.21% hits. Potency, µM (titrated, usually from 45.5 µM), actives largely listed as inhibitors. AID 624170. GLS enzymatic activity, qHTS titration
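Glutamate formation by hKGA was monitored fluorometrically using coupled glutamate oxidase, HRP and Amplex Red. Substrate was added as 1 mM L-glutamine solution; incubation was 30 min at RT after an initial read.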
HP1b binding inh = inhibitors of HP1-beta chromodomain binding to methylated histone tails; P83916; AlphaScreen HP1-beta / biotin-H3K9me3 peptide binding; Potency, µM (doses to about 114 µM), hits mostly inhibitors; 390,000 compounds, 0.56% hits; AID 540317; further: nearly all actives have a fitted effect of over 70% in size
Target sequence (P83916 whole entry, looked up): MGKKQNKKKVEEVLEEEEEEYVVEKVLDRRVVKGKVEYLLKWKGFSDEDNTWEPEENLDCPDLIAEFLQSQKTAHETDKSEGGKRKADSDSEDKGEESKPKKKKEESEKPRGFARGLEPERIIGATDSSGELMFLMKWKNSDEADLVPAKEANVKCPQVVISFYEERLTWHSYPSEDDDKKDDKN
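AlphaScreen: HP1-beta (50 nM) preformed 30 min with biotin-H3(1-18)K9me3 peptide (50 nM) in PBS pH 7.4, 0.01% Tween-20. Compound added for 30 min at RT, then streptavidin donor/nickel chelate acceptor beads (10 ug/mL) for 30 min.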
L3MBTL1 inh = blocks human L3MBTL1; Q9Y468; AlphaScreen L3MBTL1–H3K9me1 peptide binding; Potency, µM (titrated, usually from 57.1 µM), usual class: inhibitors; 230,000 compounds, 0.66% hits; AID 485360; further: nearly all actives have a fitted effect of over 60% in size
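AlphaScreen proximity signal between nickel-chelate acceptor and streptavidin donor beads (final 10 ug/mL) reports binding of 50 nM L3MBTL1 to 75 nM biotin-H3 K9me1 peptide; complex incubated with compounds 30 min at room temperature; cefsulodin titration as control.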
A number is an active result; i = inactive; ? = inconclusive; nt = not tested or not shown; [ ] = dose if it differs, or a comment. The call rests on the fitted dose curve; in most records, active means well fitted curve in the direction sought with a large enough effect; inconclusive means small, poorly fitted or top-dose-only effect, or another doubt; inactive means no such curve, though single readings can be large; an effect the other way counts as inactive or inconclusive.

SMILES	G9a block	JMJD2A Tudor inh	BAZ2B block	GLS inhibitor	HP1b binding inh	L3MBTL1 inh
Cc1nc(N)sc1N=Nc1ccc(F)cc1	45µM	?	i	i	?	nt
O=C(O)c1cccc(NC(=S)NC(NC(=O)c2ccccc2[N+](=O)[O-])C(Cl)(Cl)Cl)c1 (stereo unspecified)	?	i	i	i	i	nt
NC(=O)CNc1n[nH]c(=S)[nH]c1=O	nt	20µM	i	i	i	i
COc1cccc2c(SCC(=O)N/N=C/c3ccc(O)c(O)c3)cc(C)nc12	35µM	?	?	?	i	i
O=C(c1ccco1)N1CCN(Cc2nc3cc(Cl)ccc3c(=O)[nH]2)CC1	i	14µM	i	i	i	i
CCc1ccc(NC(=O)N2CC(C)Oc3ccc(C)cc32)cc1 (stereo unspecified)	i	i	i	i	i	nt
CCOc1cc(N2CCOCC2)c(OCC)cc1NC(=O)c1cc(S(=O)(=O)N2CCOCC2)ccc1Cl	50µM	?	?	i	i	i
COc1cccc(-n2ccn(CC(=O)c3ccc(F)cc3)c(=O)c2=O)c1	i	i	i	i	i	nt
COc1ccc(N2CCN(C(=O)c3nn(-c4ccc(C)cc4)c(=O)n(C)c3=O)CC2)cc1	i	i	i	i	i	nt
CC(C)N1CCN(S(=O)(=O)c2ccc3ccccc3c2)CC1	nt	15.8µM	?	i	?	i
CC1N(O)C(c2ccc(Cl)cc2Cl)N(O)C1(C)C (stereo unspecified)	i	i	i	i	i	i
Cc1cc(NS(=O)(=O)c2ccc(NC(=O)CSc3nc4ncc(Cl)cc4[nH]3)cc2)nc(C)n1	45µM	i	i	i	i	i
CC(=O)Nc1ccc(S(=O)(=O)N2CCC(c3nnnn3-c3ccccc3)CC2)cc1	i	i	i	i	i	nt
O=C(O)CNc1cccc(-c2nn3c(=O)cc(N4CCNCC4)nc3s2)c1	nt	i	nt	nt	nt	nt
O=C(NCc1ccc2[nH]c3c(c2c1)CCCC3)c1ccc(S(=O)(=O)N2CCCCC2)cc1	71µM	i	i	i	i	i
Cc1ccc(S(=O)(=O)NCc2cccc([N+](=O)[O-])c2)cc1	nt	nt	nt	i	nt	nt
Cc1nn(-c2ccccc2)c2c1cc1c(=O)n(C)c(=O)nc-1n2-c1ccccc1F	32µM	i	i	i	i	i
COc1ccc(-c2ccc3c(c2)S(=O)(=O)c2cccc(C(=O)NC[C@@H]4CCCO4)c2C3=O)cc1OC	i[2.33 µM]	39.8µM	?	i	i	i
COc1cccc(C2/C(=C(\O)c3ccc4c(c3)OCCO4)C(=O)C(=O)N2c2nnc(C)s2)c1 (stereo unspecified)	i[0.501 µM]	i	?	i	i	nt
O=C(N/N=C/c1ccc(-c2ccccc2Cl)o1)c1ccccc1	i	i	i	i	i	nt
C/C(=N\NC(=O)c1ccc(N(C)C)cc1)c1ccc(C)c(C)c1	45µM	i	i	i	i	i
Cc1ccc(Cl)cc1N1CCN(CCCNc2ncnc3onc(-c4ccc(F)cc4)c23)CC1	?	i	i	i	i	nt
COc1cc(F)cc(-c2ccc3c(c2)c(-c2cccs2)c(-c2cc(OC)cc(OC)c2)n3C)c1	i[0.501 µM]	i	i	i	i	i
NC(=O)C[n+]1cccc2ccccc21	?	22µM	i	i	i	i
N#Cc1c(-c2ccccc2)nc(SCC(=O)Nc2ccccc2)[nH]c1=O	?	i	i	i	i	i
Oc1ccccc1Nc1ccccn1	?	i	i	13µM	i	nt
COc1ccc(-c2nn3c(-c4ccccn4)nnc3s2)cc1OC	i	?	44.7µM	i	i	i
CCCOc1ccc(C2CC(=O)Nc3c2c(C)nn3-c2nncc(-c3cccc(OC)c3)n2)cc1OC (stereo unspecified)	i	i	i	i	i	nt
CCCCCOC(=O)Nc1nc(=O)n(C2O[C@H](C)[C@@H](O)[C@@H]2O)cc1F (stereo partly specified)	i	nt	nt	i	nt	nt
